{
  "source": "the supplement of paper PMC10981050",
  "note": "Where a name gives a salt, the structure may show the parent alone.",
  "data": [
    {"test_system": "MARIMO", "experiment": "cell viability relative to vehicle control; higher = less cytotoxic", "conditions": "10 µM; SRSF2 genotype: SRSF2 wt/wt", "outline": "(§1)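 Mutant clones made by CRISPR editing and their isogenic wild-type counterparts, from four leukaemia lines, were exposed to a single 10 µM dose of each library compound for 48 h. The supernatant was then removed and CellTiter-Glo luminescence was read. Viability was reported as percent of the on-plate vehicle control.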", "units": {"cell viability": "%"}, "values": [
      {"smiles": "CC1(C)[C@@H](O[C@H]2O[C@H](C(=O)O)[C@@H](O)[C@H](O)[C@H]2O[C@@H]2O[C@H](C(=O)O)[C@@H](O)[C@H](O)[C@H]2O)CC[C@]2(C)[C@H]3C(=O)C=C4[C@@H]5C[C@@](C)(C(=O)O)CC[C@]5(C)CC[C@@]4(C)[C@]3(C)CC[C@@H]12", "note": "[Ammonium Glycyrrhizate]", "cell viability": 101},
      {"smiles": "CCNC(=O)c1noc(-c2cc(C(C)C)c(O)cc2O)c1-c1ccc(CN2CCOCC2)cc1", "note": "[Luminespib (AUY-922, NVP-AUY922)]", "cell viability": 26},
      {"smiles": "C=CCc1cc(OC)c(O)c(C(=O)NCCO)c1", "note": "[Alibendol]", "cell viability": 104},
      {"smiles": "CN1CCN(Cc2ccc(Nc3ncc(Cl)c(Nc4ccccc4S(=O)(=O)N(C)C)n3)cc2)CC1", "cell viability": 4.7},
      {"smiles": "CC(C[N+](C)(C)C)OC(N)=O", "note": "(centres undefined) [Bethanechol chloride]", "cell viability": 112},
      {"smiles": "CC1=CC(=O)[C@@H]2C[C@H]1C2(C)C", "note": "[(-)-Verbenone]", "cell viability": 98.8},
      {"smiles": "C[C@@H](Nc1cc(F)cc(F)c1)c1cc(C(=O)N(C)C)cc2c(=O)cc(N3CCOCC3)oc12", "cell viability": 47.3},
      {"smiles": "Cc1nc2cccc(N)c2c(=O)n1C1CCC(=O)NC1=O", "note": "(centres undefined) [Avadomide(CC-122)]", "cell viability": 92.7},
      {"smiles": "CN1Cc2c(ccc3c2OCO3)[C@@]2(C)[C@@H](O)Cc3cc4c(cc3[C@@H]12)OCO4", "note": "[Corynoline]", "cell viability": 9.1},
      {"smiles": "COc1ccc(Oc2cc(NCCC(F)(F)F)c3ncc(-c4ccc(C(=O)NC5CC5)c(C)c4)n3n2)c(F)c1F", "cell viability": 77.1},
      {"smiles": "O=[N+]([O-])c1ccc(Sc2cccc[n+]2[O-])c2nonc12", "cell viability": 0.24},
      {"smiles": "CC(=O)N1CCN(c2ccc(NC(=O)Cc3cnc(-c4ccnc(F)c4)c(C)c3)nc2)CC1", "cell viability": 97.8},
      {"smiles": "C[C@@H]1CC[C@H]2C(C)(C)[C@H]3C[C@@]12CC[C@@]3(C)O", "note": "[Cedrol]", "cell viability": 107},
      {"smiles": "CNC(=O)c1ccc(N2C(=S)N(c3cnc(C#N)c(C(F)(F)F)c3)C(=O)C23CCC3)cc1F", "cell viability": 110},
      {"smiles": "C=C1[C@@H]2CC[C@@H](C2)C1(C)C", "note": "[Camphene]", "cell viability": 111},
      {"smiles": "CCCCCCCCC(=O)O", "note": "[Nonanoic acid]", "cell viability": 106},
      {"smiles": "CC1(C)S[C@@H]2[C@H](NC(=O)[C@H](NC(=O)N3CCNC3=O)c3ccccc3)C(=O)N2[C@H]1C(=O)O", "note": "[Azlocillin sodium salt]", "cell viability": 92.1},
      {"smiles": "COc1cc2ncnc(Nc3ccc(F)c(Cl)c3)c2cc1NC(=O)/C=C/CN1CCCCC1", "cell viability": 58.2},
      {"smiles": "O=C1NS(=O)(=O)c2ccccc21", "note": "[Saccharin]", "cell viability": 101},
      {"smiles": "CNC(=O)c1cnn(-c2nc(N)c3ncn([C@@H]4O[C@H](CO)[C@@H](O)[C@H]4O)c3n2)c1", "note": "[Regadenoson]", "cell viability": 103},
      {"smiles": "CCCc1cc(C(N)=S)ccn1", "note": "[Protionamide (Prothionamide)]", "cell viability": 102},
      {"smiles": "O=C(c1ccc(Oc2ccccc2)cc1Cl)c1c[nH]c2ncnc(N[C@@H]3CC[C@@H](CO)OC3)c12", "cell viability": 22.1},
      {"smiles": "C=CC(=O)Nc1cc(Nc2nccc(-c3cn(C)c4ccccc34)n2)c(OC)cc1N(C)CCN(C)C", "cell viability": 1.36},
      {"smiles": "CC(=O)Oc1c(C)c(C)c2c(c1C)CCC(C)(CCC[C@H](C)CCC[C@H](C)CCCC(C)C)O2", "note": "(some centres undefined) [Vitamin E Acetate]", "cell viability": 103},
      {"smiles": "C=CC(=O)Nc1ccc2ncnc(Nc3cccc(Br)c3)c2c1", "cell viability": 86.8},
      {"smiles": "CC1(C)O[C@H]1COc1c2ccoc2cc2oc(=O)ccc12", "note": "[Oxypeucedanin]", "cell viability": 93.2},
      {"smiles": "Cc1nc2ccc(NC(=O)Nc3ccnc4cccnc34)cc2o1", "cell viability": 89.9},
      {"smiles": "O=C(COc1ccc(C(=O)c2ccccc2)cc1)NC1CCN(Cc2ccccc2)CC1", "note": "[Adiporon]", "cell viability": 53.5},
      {"smiles": "CS(=O)(=O)Nc1cc2occ(NC=O)c(=O)c2cc1Oc1ccccc1", "note": "[Iguratimod]", "cell viability": 107},
      {"smiles": "Cc1ccnc(NS(=O)(=O)c2ccc(N)cc2)n1", "note": "[Sulfamerazine]", "cell viability": 104},
      {"smiles": "CC(=CCNc1ncnc2nc[nH]c12)CO", "note": "[Trans-Zeatin]", "cell viability": 108},
      {"smiles": "CCCC(CCC)C(=O)O", "note": "[Valproic acid sodium salt (Sodium valproate)]", "cell viability": 91.5},
      {"smiles": "C[C@]1(COc2ccc(N3CCC(Oc4ccc(OC(F)(F)F)cc4)CC3)cc2)Cn2cc([N+](=O)[O-])nc2O1", "note": "[Delamanid]", "cell viability": 100},
      {"smiles": "COc1ccc(CCC(=O)Nc2nc3ccc(Cl)cc3s2)cc1OC", "cell viability": 96.3}
    ]},
    {"test_system": "MOLM14", "experiment": "cell viability relative to vehicle control; higher = less cytotoxic", "conditions": "10 µM; SRSF2 genotype: SRSF2 P95H/wt", "outline": "as §1", "units": {"cell viability": "%"}, "values": [
      {"smiles": "CO[C@H]1/C=C/O[C@@]2(C)Oc3c(C)c(O)c4c(O)c(c(/C=N/N5CCN(C6CCCC6)CC5)c(O)c4c3C2=O)NC(=O)/C(C)=C\\C=C\\[C@H](C)[C@H](O)[C@@H](C)[C@@H](O)[C@@H](C)[C@H](OC(C)=O)[C@@H]1C", "note": "[Rifapentine]", "cell viability": 56.2},
      {"smiles": "O=C1NC(=O)/C(=C/c2ccc3c(c2)OC(F)(F)O3)S1", "cell viability": 96.9},
      {"smiles": "CCOC(=O)c1ccc(N)cc1", "note": "[Benzocaine]", "cell viability": 87.9},
      {"smiles": "Cn1nc(C(C)(C)C)cc1C(=O)N[C@@H](Cc1cccc(Cl)c1)C(=O)NCC#N", "note": "[Cathepsin Inhibitor 1]", "cell viability": 92.4},
      {"smiles": "Cc1c(C(=O)Nc2ccc(N3CCC(N4CCOCC4)CC3)c(C#N)c2)cnn1-c1ccc(Cl)cc1", "cell viability": 11},
      {"smiles": "CCOC(=O)[C@H](CCc1ccccc1)N[C@@H](C)C(=O)N(CC(=O)O)C1Cc2ccccc2C1", "note": "[Delapril Hydrochloride]", "cell viability": 86.3},
      {"smiles": "CC1(C)[C@@H](O[C@H]2O[C@H](C(=O)O)[C@@H](O)[C@H](O)[C@H]2O[C@@H]2O[C@H](C(=O)O)[C@@H](O)[C@H](O)[C@H]2O)CC[C@]2(C)[C@H]3C(=O)C=C4[C@@H]5C[C@@](C)(C(=O)O)CC[C@]5(C)CC[C@@]4(C)[C@]3(C)CC[C@@H]12", "note": "[Ammonium Glycyrrhizate]", "cell viability": 106},
      {"smiles": "CCNC(=O)c1noc(-c2cc(C(C)C)c(O)cc2O)c1-c1ccc(CN2CCOCC2)cc1", "note": "[Luminespib (AUY-922, NVP-AUY922)]", "cell viability": 1.2},
      {"smiles": "C=CCc1cc(OC)c(O)c(C(=O)NCCO)c1", "note": "[Alibendol]", "cell viability": 98.2},
      {"smiles": "CN1CCN(Cc2ccc(Nc3ncc(Cl)c(Nc4ccccc4S(=O)(=O)N(C)C)n3)cc2)CC1", "cell viability": 11.3},
      {"smiles": "CC(C[N+](C)(C)C)OC(N)=O", "note": "(centres undefined) [Bethanechol chloride]", "cell viability": 108},
      {"smiles": "CC1=CC(=O)[C@@H]2C[C@H]1C2(C)C", "note": "[(-)-Verbenone]", "cell viability": 90.8},
      {"smiles": "C[C@@H](Nc1cc(F)cc(F)c1)c1cc(C(=O)N(C)C)cc2c(=O)cc(N3CCOCC3)oc12", "cell viability": 42.3},
      {"smiles": "Cc1nc2cccc(N)c2c(=O)n1C1CCC(=O)NC1=O", "note": "(centres undefined) [Avadomide(CC-122)]", "cell viability": 99.2},
      {"smiles": "CN1Cc2c(ccc3c2OCO3)[C@@]2(C)[C@@H](O)Cc3cc4c(cc3[C@@H]12)OCO4", "note": "[Corynoline]", "cell viability": 8.94},
      {"smiles": "COc1ccc(Oc2cc(NCCC(F)(F)F)c3ncc(-c4ccc(C(=O)NC5CC5)c(C)c4)n3n2)c(F)c1F", "cell viability": 58.9},
      {"smiles": "O=[N+]([O-])c1ccc(Sc2cccc[n+]2[O-])c2nonc12", "cell viability": 0.22},
      {"smiles": "CC(=O)N1CCN(c2ccc(NC(=O)Cc3cnc(-c4ccnc(F)c4)c(C)c3)nc2)CC1", "cell viability": 80.4},
      {"smiles": "C[C@@H]1CC[C@H]2C(C)(C)[C@H]3C[C@@]12CC[C@@]3(C)O", "note": "[Cedrol]", "cell viability": 104},
      {"smiles": "CNC(=O)c1ccc(N2C(=S)N(c3cnc(C#N)c(C(F)(F)F)c3)C(=O)C23CCC3)cc1F", "cell viability": 98.4},
      {"smiles": "C=C1[C@@H]2CC[C@@H](C2)C1(C)C", "note": "[Camphene]", "cell viability": 95},
      {"smiles": "CCCCCCCCC(=O)O", "note": "[Nonanoic acid]", "cell viability": 98.4},
      {"smiles": "CC1(C)S[C@@H]2[C@H](NC(=O)[C@H](NC(=O)N3CCNC3=O)c3ccccc3)C(=O)N2[C@H]1C(=O)O", "note": "[Azlocillin sodium salt]", "cell viability": 86.4},
      {"smiles": "COc1cc2ncnc(Nc3ccc(F)c(Cl)c3)c2cc1NC(=O)/C=C/CN1CCCCC1", "cell viability": 26.9},
      {"smiles": "O=C1NS(=O)(=O)c2ccccc21", "note": "[Saccharin]", "cell viability": 97.9},
      {"smiles": "CNC(=O)c1cnn(-c2nc(N)c3ncn([C@@H]4O[C@H](CO)[C@@H](O)[C@H]4O)c3n2)c1", "note": "[Regadenoson]", "cell viability": 103},
      {"smiles": "CCCc1cc(C(N)=S)ccn1", "note": "[Protionamide (Prothionamide)]", "cell viability": 95.4},
      {"smiles": "O=C(c1ccc(Oc2ccccc2)cc1Cl)c1c[nH]c2ncnc(N[C@@H]3CC[C@@H](CO)OC3)c12", "cell viability": 12.6},
      {"smiles": "C=CC(=O)Nc1cc(Nc2nccc(-c3cn(C)c4ccccc34)n2)c(OC)cc1N(C)CCN(C)C", "cell viability": 0.38},
      {"smiles": "CC(=O)Oc1c(C)c(C)c2c(c1C)CCC(C)(CCC[C@H](C)CCC[C@H](C)CCCC(C)C)O2", "note": "(some centres undefined) [Vitamin E Acetate]", "cell viability": 103},
      {"smiles": "C=CC(=O)Nc1ccc2ncnc(Nc3cccc(Br)c3)c2c1", "cell viability": 61.6},
      {"smiles": "CC1(C)O[C@H]1COc1c2ccoc2cc2oc(=O)ccc12", "note": "[Oxypeucedanin]", "cell viability": 93.6},
      {"smiles": "Cc1nc2ccc(NC(=O)Nc3ccnc4cccnc34)cc2o1", "cell viability": 104},
      {"smiles": "O=C(COc1ccc(C(=O)c2ccccc2)cc1)NC1CCN(Cc2ccccc2)CC1", "note": "[Adiporon]", "cell viability": 65.2},
      {"smiles": "CS(=O)(=O)Nc1cc2occ(NC=O)c(=O)c2cc1Oc1ccccc1", "note": "[Iguratimod]", "cell viability": 99.1},
      {"smiles": "Cc1ccnc(NS(=O)(=O)c2ccc(N)cc2)n1", "note": "[Sulfamerazine]", "cell viability": 99.7},
      {"smiles": "CC(=CCNc1ncnc2nc[nH]c12)CO", "note": "[Trans-Zeatin]", "cell viability": 98.3},
      {"smiles": "CCCC(CCC)C(=O)O", "note": "[Valproic acid sodium salt (Sodium valproate)]", "cell viability": 93.2},
      {"smiles": "C[C@]1(COc2ccc(N3CCC(Oc4ccc(OC(F)(F)F)cc4)CC3)cc2)Cn2cc([N+](=O)[O-])nc2O1", "note": "[Delamanid]", "cell viability": 94.9},
      {"smiles": "COc1ccc(CCC(=O)Nc2nc3ccc(Cl)cc3s2)cc1OC", "cell viability": 94.6}
    ]}
  ]
}
